Screening results from PubChem BioAssay.
D1 agonist – activates the human D1 dopamine receptor | P21728 | HEK293 T-REx D1 cells, calcium flux, agonist mode | activation, % at 2 µM | 360,000 tested, 1% active | AID 504660; in the data active = activation above about 30%; also: 0% is about no effect
Target sequence (P21728 whole entry, looked up): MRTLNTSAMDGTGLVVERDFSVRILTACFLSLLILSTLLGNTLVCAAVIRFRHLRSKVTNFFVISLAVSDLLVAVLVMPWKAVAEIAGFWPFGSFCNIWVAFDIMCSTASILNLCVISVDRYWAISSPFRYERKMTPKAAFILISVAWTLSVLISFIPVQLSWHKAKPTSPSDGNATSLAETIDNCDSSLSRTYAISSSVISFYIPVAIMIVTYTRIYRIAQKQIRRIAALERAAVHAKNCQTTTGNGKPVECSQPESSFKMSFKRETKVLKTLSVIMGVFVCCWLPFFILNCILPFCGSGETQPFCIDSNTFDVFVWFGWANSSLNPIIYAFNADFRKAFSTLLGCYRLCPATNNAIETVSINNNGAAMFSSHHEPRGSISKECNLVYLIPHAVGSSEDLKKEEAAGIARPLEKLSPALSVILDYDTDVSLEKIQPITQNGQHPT
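Tetracycline-induced HEK293 TREx D1 cells, force-coupled to calcium signalling, were dye-loaded with a no-wash calcium kit. Compound was pin-added after a 10 s baseline. Fluorescence was read kinetically at 1 cycle/s for 180 s, with calcium rises flagged as agonism.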
D1 antag – human D1 dopamine receptor antagonism; 360,000 tested, 3.2% active; HEK293 TREx D1 cells, calcium flux, dopamine EC80; stronger effect = lower value; AID 504652; P21728; activity change, negative = inhibition, % at 10 µM; in the data active = activity change below about -30%; also: % is scaled to controls: 0 for no effect and ±100 for the full control effect
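Inducible Hek293 Trex D1 cells (tetracycline, overnight, 30 C). Calcium dye 30–90 min RT. Antagonist mode: EC80 dopamine added after 180 s compound read.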
D1 PAM – enhances dopamine response at the human D1 receptor; HEK293 TREx D1 cells, calcium flux, dopamine EC20 potentiation; AID 504651; potentiation, % at 10 µM; 360,000 tested, 0.036% active; in the data active = potentiation above about 30%; also: 0% is about no effect
D3 ag – activates the human D3 dopamine receptor. P35462. D3R DiscoveRx beta-arrestin cells, luminescence, 90 min. max activation, %. 410,000 tested, 0.58% active. AID 652048; in the data active = max activation above about 30%; also: 0% is about no effect
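Cells at 1500/well, incubated overnight, then treated with pinned compounds (dopamine as control) for 90 min at 37 degrees C. DiscoveRx reagent added for 30 - 60 minutes at room temperature; luminescence read.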
D3 antag – D3 dopamine receptor (human) antagonism; P35462; D3R cells, DiscoveRx beta-arrestin luminescence, antagonist mode; stronger effect = lower value; max response, negative = inhibition, %; 360,000 tested, 2.5% active; AID 652054; in the data active = max response below about -50%; also: % is scaled to controls: 0 for no effect and ±100 for the full control effect
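Cells plated overnight at 1500 cells/well, then exposed to library compounds with dopamine controls for 90 minutes at 37 degrees C. DiscoveRx reagent added for 30–60 minutes at room temperature; luminescence read, quantitative HTS format.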
Active calls of the source: *; ! = not confirmed by another sample. Shown are actives, neighbours in structure and some others; about 6.1% of the full set was active somewhere.

For Cn1c(O)c(C=NC2CCN(Cc3ccccc3)CC2)c(=O)[nH]c1=O the results were D1 agonist 0, D1 antag -5, D1 PAM -4, D3 ag -35 and D3 antag -29.
For Cc1cc(N2CCCCC2)ccc1C=C1C(=O)N(C)C(=S)N(C)C1=O the results were D1 agonist 1, D1 antag 8, D1 PAM 5, D3 ag 3 and D3 antag 14.
Screening CC(C)(C)c1ccc(O)c(N=Cc2c(O)ccc3ccccc23)c1 returned D1 agonist 258*, D1 antag -13, D1 PAM -6, D3 ag 16 and D3 antag -17.
Cn1cc(C2=C(c3cn(C4CCN(Cc5ccccn5)CC4)c4ccccc34)C(=O)NC2=O)c2ccccc21 was read as D3 ag -9.
NC1CCc2cc(O)c(O)cc2C1 (stereo not drawn) was read as D1 agonist 77*, D1 antag -102*, D1 PAM -10, D3 ag 141* and D3 antag 59.
For CCN(CC)c1ccc(CNCCc2ccccc2F)cc1 the results were D1 agonist 46*, D1 antag 22, D1 PAM -6, D3 ag -7 and D3 antag -22.
Screening COc1ccccc1N1CCN(Cc2ccccc2)CC1 returned D1 agonist 0, D1 antag -17, D1 PAM -9, D3 ag -5 and D3 antag -113*.
Cc1ccc(-c2nc(CN3C(=O)CN=C(c4ccccc4Cl)c4cc(Cl)ccc43)c(C)o2)cc1 was read as D1 agonist 4, D1 antag -5, D1 PAM -2 and D3 ag 8.
For O=c1[nH]c2ccccc2n1C1CCN(Cc2ccc(-c3nc4ccc(F)cc4nc3-c3ccccc3)cc2)CC1 the results were D3 ag -19 and D3 antag -96*.
CC(C)C(=O)c1cn(Cc2ccccc2C#N)c2ccccc12 was read as D1 agonist 4, D1 antag 0, D1 PAM -2, D3 ag -7 and D3 antag -9.
For CC(C)=CCN1CC[C@]2(C)c3cc(O)ccc3C[C@H]1[C@H]2C the results were D3 ag -24.
For CC(Cc1ccccc1)NCC(=O)Nc1cc(N(C)C)nc2ccccc12 (stereo not drawn) the results were D1 agonist -1, D1 antag -50*, D1 PAM 9, D3 ag -6 and D3 antag 7.
For NP(N)(=O)NC(=O)c1ccc(F)cc1 the results were D3 ag 8.
Screening Cc1[nH]c2ccc(OC(F)(F)F)cc2c1CCNCc1cccc([N+](=O)[O-])c1 returned D1 agonist 25, D1 antag -8, D1 PAM -7, D3 ag -19 and D3 antag -64*.
O=C1NC(=O)N(c2ccccc2F)C(=O)/C1=C/c1ccc(Sc2nc3ccccc3[nH]2)o1 was read as D1 agonist 116*, D1 antag -10, D1 PAM 5, D3 ag -2 and D3 antag -14.
`Clc1ccc2[nH]c3c(c2c1)CCNC3` gave D1 agonist 9, D1 antag -7, D1 PAM -7, D3 ag -17 and D3 antag -70*.
`CN1C[C@H](CO)C=C2c3cccc4[nH]cc(c34)C[C@H]21` gave D1 agonist 23, D1 antag -76*, D1 PAM -5, D3 ag -14 and D3 antag -78*.
Cc1cccc(Cc2cnc[nH]2)c1C was read as D3 ag 5.
`CCOc1ccc(CN(CCc2ccc3c(c2)OCO3)Cc2cccc(C)c2)cc1` gave D1 agonist 1, D1 antag 13, D1 PAM 3 and D3 ag -16.
For CCN(Cc1ccc(Cl)nc1)/C(=C/[N+](=O)[O-])NC the results were D3 ag -9.
Screening N#Cc1ccc(NC(=O)CN2CCCCCC2)cc1Cl returned D1 agonist 8, D1 antag -1, D1 PAM -7, D3 ag -13 and D3 antag -25.
Screening CN1CCN(Cc2ccc(Br)s2)CC1 returned D1 agonist 1, D1 antag 1, D1 PAM -2, D3 ag -29 and D3 antag -77*.
`CCCCN1CCC(O)(c2ccccc2)C(C(=O)c2ccccc2)C1` (stereo not drawn) gave D1 agonist 2, D1 antag 3, D1 PAM -9, D3 ag -10 and D3 antag -65*.
Screening C[N+]1(C)CCC(OC(=O)C(c2ccccc2)c2ccccc2)CC1 returned D3 ag -87 and D3 antag -59*.
For COc1ccccc1N1CCN(Cc2ccccc2F)CC1 the results were D1 agonist 1, D1 antag -23, D1 PAM -1, D3 ag -9 and D3 antag -92*.
For CCn1c(O)c(C=Nc2ccc(N3CCOCC3)cc2)c(=O)n(CC)c1=S the results were D1 agonist 99*, D1 antag -4, D1 PAM -4, D3 ag -1 and D3 antag -4.
C=CCC1([C@H](C)CCC)C(=O)NC(=O)NC1=O was read as D3 ag -13.
Screening Cc1nn(Cc2ccccc2)c(C)c1C=C1C(=O)NC(=S)NC1=O returned D1 agonist 4, D1 antag 4, D1 PAM 6, D3 ag -6 and D3 antag -13.
Screening O=C1NCN(c2ccccc2)C12CCN(C(c1cccc3ccccc13)c1nnnn1C1CCCCC1)CC2 (stereo not drawn) returned D3 ag -12 and D3 antag -70*.
Screening COc1ccc2nc(-c3ccc(CN4CCC(n5c(=O)[nH]c6ccccc65)CC4)cc3)c(-c3ccccc3)nc2c1 returned D3 ag -14 and D3 antag -53*.
`CC(=O)[O][Hg][c]1ccccc1` gave D3 ag -19.
`Cc1ccc(CC(=O)N2CCN(Cc3ccccc3)CC2)cc1` gave D1 agonist 0, D1 antag -2, D1 PAM 1, D3 ag 3 and D3 antag -3.
